The panel holds about 83,000 compounds, 20% with a hit somewhere; the sample as a whole holds those more often.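 Percent growth is the endpoint: 0 to 100 indicates growth inhibition (40 means 60% inhibition), 0 means no net growth, and negative values indicate cell death.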 Calls of active or inactive are those of the source. Rule for the calls: active = growth percent below 10; inactive = the rest.
tested on: MDA-MB-468 breast; assay: NCI-60 one-dose screen, 48 h (100 = growth as untreated, 0 = no growth, -100 = all killed); conditions: 10 µM unless noted

SMILES	growth
Clc1ccc2c(Nc3ccc4oc(NCCN5CCCC5)nc4c3)ccnc2c1	70.6% (inactive)
Nc1nnc(-c2ccc3ccccc3c2O)o1	96.5% (inactive)
CN1CCCC1c1cccnc1 (stereo not drawn)	97.1% (inactive)

From PubChem BioAssay (NCI)
